High-throughput results as filed in PubChem.
Exocytosis inh: lytic granule exocytosis inhibition | TALL-104 LAMP-1 surface exposure, flow cytometry; cells stimulated with thapsigargin and PMA | inhibition, % at 10 µM | 360,000 compounds, 0.66% hits;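 active means inhibition above about 55%, limit read from the data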
NTR1 agonist: agonists of human neurotensin receptor NTR1 | AID 493036 | 330,000 compounds, 0.17% hits | activation, % at 20 µM | NTR1-U2OS beta-arrestin-GFP spot imaging, agonist mode;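 active means activation at or above 40% of the spot to cytoplasm intensity ratio, with at least 20 cells analyzed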
Beta2AR agonist: agonists of human beta-2 adrenergic receptor inducing internalization. Am2.2-beta2AR cells, FAP receptor internalization, flow cytometry. 340,000 compounds, 0.43% hits. AID 504454. response, % (test concentration not listed). P07550;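 active means response above a set limit, near 3 SD of response in nonfluorescent compounds, cut at about 42% in these data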
Target sequence (P07550 whole entry, looked up): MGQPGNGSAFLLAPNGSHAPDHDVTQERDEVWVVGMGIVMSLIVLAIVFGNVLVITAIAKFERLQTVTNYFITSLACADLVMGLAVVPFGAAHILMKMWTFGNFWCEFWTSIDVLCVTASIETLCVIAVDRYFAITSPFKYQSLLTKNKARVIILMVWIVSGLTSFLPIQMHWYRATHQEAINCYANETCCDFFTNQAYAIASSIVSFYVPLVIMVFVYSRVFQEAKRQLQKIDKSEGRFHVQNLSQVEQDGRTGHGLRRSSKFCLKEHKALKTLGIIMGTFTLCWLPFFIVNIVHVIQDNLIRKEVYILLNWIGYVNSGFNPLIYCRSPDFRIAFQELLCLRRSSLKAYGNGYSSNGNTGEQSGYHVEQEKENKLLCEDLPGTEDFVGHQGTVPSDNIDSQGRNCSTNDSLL
m5-HT2A agonist: mouse HTR2A agonism via beta-arrestin recruitment. P35363. CHO-K1 mHTR2A beta-arrestin complementation, luminescence; percent of 30 µM serotonin response. activation, % at 7.6 µM. 360,000 compounds, 0.66% hits;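 active means activation above a run cutoff, the mean activation of all tested compounds plus 3 SD, cut at about 14% in these data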
ABHD5 PLIN5 PPI: blocks binding of human ABHD5 to perilipin-5. Q00G26+Q8WTS1. Split G. princeps luciferase complementation, luminescence, 4 h. inhibition, % at 4 µM. 360,000 compounds, 0.78% hits;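 active means inhibition above the mean inhibition across every tested compound plus 3 SD, cut at about 22% in these data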
ABHD5 PLIN5 conf: ABHD5-PLIN5 interaction inhibition, confirmed; shares compounds with ABHD5 PLIN5 PPI; biochemical ABHD5-PLIN5 interaction, luminescence; inhibition, % at 4 µM; 2,200 compounds, 67% hits; AID 651612; in the data active means inhibition above about 23%
HNF4 split-luc: HNF4 split-luciferase signal hit, counter-screen; shares compounds with ABHD5 PLIN5 PPI; HNF4 dimerization, luminescence, biochemical; inhibition, % at 4 µM; 2,200 compounds, 77% hits; AID 651674;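 active means mean inhibition across replicate wells exceeding the computed hit threshold, cut at about 13% in these data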;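 further: light from luciferase halves that rejoin when HNF4 fusion proteins dimerize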
Hits are given with their value; . = inactive; / = no result shown. Compounds with a hit are over-represented: about 2.3% of the library has one in this group of screens.

SMILES	Exocytosis inh	NTR1 agonist	Beta2AR agonist	m5-HT2A agonist	ABHD5 PLIN5 PPI	ABHD5 PLIN5 conf	HNF4 split-luc
Cc1cccc(NC(=O)CSc2nnc(-c3ccco3)c(-c3ccco3)n2)c1C	.	.	.	.	.	/	/
Cc1ccc(NC(=O)Cn2sc3nc(C)cc(C)c3c2=O)c(Cl)c1	81	.	.	.	65	.	98
Cc1cc(C(F)(F)F)nn1Cc1ccc(C(=O)NCc2ccco2)o1	.	.	.	.	23	29	23
Cc1ccc(NN2C(=O)C=C(c3ccccc3)C2=O)cc1	67	.	/	.	92	100	105
CC[C@@]1(C(=O)OC)N[C@H](CN(C)S(=O)(=O)c2ccc(OC(F)(F)F)cc2)[C@@H]2C(=O)N(C)C(=O)[C@@H]21	.	.	.	.	.	/	/
CC(C)(C)n1nnnc1CN(Cc1ccco1)Cc1cc2cc3c(cc2[nH]c1=O)OCO3	.	.	.	.	42.4	23.9	33.8
CC1=C(C(=O)N2CCCCCC2)CC(CC(=O)NCc2ccco2)C(=O)N1Cc1ccccc1 (stereo not drawn)	.	/	/	.	.	/	/
O=C1C=C(N2CCN(C3=CC(=O)CCC3)CC2)CCC1	.	.	.	.	48	.	20
CCN(CC)CCC(C)OC(c1ccccc1)c1ccccc1 (stereo not drawn)	.	.	.	.	24	77	31
Nc1nc(N)nc(-c2cc(F)ccc2O)n1	.	.	.	.	.	/	/
CCOC(=O)[C@@H]1[C@H]2COc3cc(OC)ccc3[C@H]2N2C(=O)N(c3cccc(F)c3)C(=O)[C@@]12C	.	.	.	.	.	/	/
COc1ccc(C(C(=O)Nc2ccc3c(c2)OCCO3)n2c(=O)c(-c3cc4ccccc4[nH]3)nc3ccccc32)cc1 (stereo not drawn)	.	/	/	.	.	/	/
Cn1cccc1/C=C1\CCC/C(=C\c2cccn2C)C1=O	.	.	.	.	48	.	40
CC(=O)Nc1nc(-c2ccc3c(c2)CC(C)N3C(=O)C2CC2)c(C)s1 (stereo not drawn)	.	.	.	.	.	/	/
NC(=O)CC(NC(=O)Cc1ccc(Cl)cc1)c1ccc(N2CCN(c3ccccn3)CC2)c([N+](=O)[O-])c1 (stereo not drawn)	.	.	.	.	.	/	/
CC(C)n1c(=NC(=O)c2ccco2)c(C#N)cc2c(=O)n3ccccc3cc21	.	.	.	.	27	29	54
CN(C)CC(=O)N[C@@H]1CC[C@@H](CCNS(=O)(=O)c2ccccc2)O[C@@H]1CO	.	/	/	.	.	/	/
C=C1C(=O)O[C@@H]2[C@H]3O[C@]3(C)CC/C=C(\C)CC[C@@H]12	.	.	.	.	.	/	/
O=C1OC(/C(=C\Nc2cc(Cl)ccc2O)[N+](=O)[O-])c2ccccc21 (stereo not drawn)	.	.	.	.	62	.	50
COc1cccc(-c2cccc3c2NC(=O)C3(C)Cc2ccccc2F)c1 (stereo not drawn)	.	/	/	.	.	/	/
Cn1cc(C(=O)N/N=C/C(Br)=C/c2ccccc2)ccc1=O	.	.	.	.	27	.	75
Cc1cc(C(C)(C)C)cc(C)c1S(=O)(=O)N1CCN(C(=O)c2cc([N+](=O)[O-])c[nH]c2=O)CC1	.	.	.	.	.	/	/
O=C(Cn1c(=O)n(Cc2ccco2)c(=O)c2ccccc21)Nc1cccc(Cl)c1	.	.	.	.	42	.	.
Cc1ccc(S(=O)(=O)CCOC(=O)CNC(=O)OCc2ccccc2)cc1	.	/	/	.	.	/	/
O=C(NCc1cccnc1)/C(=C\c1ccc(-c2ccc(Cl)c(Cl)c2)o1)S(=O)(=O)c1ccccc1	101	/	95	.	77	101	97
SMILES	Exocytosis inh	NTR1 agonist	Beta2AR agonist	m5-HT2A agonist	ABHD5 PLIN5 PPI	ABHD5 PLIN5 conf	HNF4 split-luc
CCOc1ccc(NC(=O)Cn2sc3nc(C)cc(C)c3c2=O)cc1	.	.	.	.	64	45	105
O=C1CCCN1C(=O)CSc1ccc2ccccc2n1	.	.	.	.	.	/	/
C=CC(=O)N1C/C(=C/c2ccc(Cl)cc2)C(=O)/C(=C\c2ccc(Cl)cc2)C1	86	/	.	.	94	104	110
CCNC(=S)N1CCN(c2ccc([N+](=O)[O-])cc2)CC1	.	.	.	.	.	/	/
CCOc1ccc2oc(C(=O)Nc3cc(C)ccn3)c(C)c2c1	.	.	.	.	.	/	/
O=C1C=C(N2CCOCC2)CCC1	.	.	.	.	27	.	.
CSc1ncc2[nH]c(C(O)c3ccccc3)nc2n1 (stereo not drawn)	.	/	.	.	.	/	/
CCOC(=O)c1c(NC(C)=O)sc2c1CCC(C=O)=C2Sc1ccccc1	95	.	.	.	65	76	17
COc1ccccc1NC(=O)COC(=O)CCC(=O)c1cccs1	.	.	.	.	.	/	/
Cc1ccc(NC(=O)Cn2c(C)cc(C)c(C#N)c2=O)c(Cl)c1	.	.	.	.	.	/	/
CCCOC(=O)CSc1nnc(-c2cc(OC)c(OC)c(OC)c2)o1	.	.	.	.	74	.	.
CCOC(=O)N1CCC(NCc2c(C(=O)N(C)Cc3ccccc3)nc3ccccn23)CC1	.	.	.	.	.	/	/
Cc1cccc(NC(=O)CSc2nnc(-c3ccco3)c(-c3ccco3)n2)c1	.	.	.	.	26	90	67
CCc1nc2c(OCc3ccc(F)cc3)cccn2c1N(C)C(=O)CC(C)C	.	/	/	.	.	/	/
Cn1c(=O)c2cn(Cc3ccc(Cl)cc3)cc2n(C)c1=O	.	.	.	.	.	/	/
COc1cc(OC)cc(-c2c(C#Cc3ccsc3)c3cc(-c4ccc5c(c4)OCO5)ccc3n2C)c1	.	.	.	.	97.8	.	.
O=C1CCCCCCCCCC/C(=N\O)CCCO1	.	.	.	.	92	.	.
COc1ccc(C(C(=O)Nc2ccc3c(c2)OCCO3)n2c(=O)c(-c3ccco3)nc3ccccc32)cc1 (stereo not drawn)	.	/	/	.	78	38	.
COc1ccccc1NC(=O)C1CCCN(c2cnccn2)C1 (stereo not drawn)	.	.	.	.	.	/	/
Cn1c(=O)[nH]c(=O)c2c1nc(N1CCNCC1)n2Cc1cccc2ccccc12	.	.	.	.	.	/	/
